Only a selection was taken, and hits are over-represented in it overall.
DAT uptake mod – human DAT dopamine uptake with cocaine, either direction; B-score at 10 µM; 1.3% of 110,000 active; Q01959; AID 449768; LLC-PK1 hDAT cells, [14C]-dopamine uptake with cocaine IC80; actives deviate in either direction;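 active = Z score or B-score, a plate-position-corrected score, falls beyond the plate's 99.7% confidence bounds, in either direction; inactive = both scores lie inside the 99.7% bounds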;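 also: scored against the spread of the other compound wells on the same plate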
Calb biofilm kill – kills Candida albicans biofilms; C. albicans biofilm + clotrimazole, Alamar Blue; 0.14% of 85,000 active; AID 834; inhibition, % at 6 µM;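 active = inhibition above 20%; inactive = inhibition below 20%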;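 also: preformed 24 hr biofilms exposed to compound for 48 hr; 0% = biofilm without compound and 100% = blank killed by clotrimazole plus chlorhexidine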
HePTP inhibitor – blocks human HePTP tyrosine phosphatase; 0.64% of 110,000 active; P35236; recombinant HePTP phosphatase activity, OD absorbance; inhibition, % at 20 µM; in the data active = inhibition above about 50%;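 also: plate controls were vehicle for no effect and reference inhibitor for full effect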
Target sequence (P35236 whole entry, looked up): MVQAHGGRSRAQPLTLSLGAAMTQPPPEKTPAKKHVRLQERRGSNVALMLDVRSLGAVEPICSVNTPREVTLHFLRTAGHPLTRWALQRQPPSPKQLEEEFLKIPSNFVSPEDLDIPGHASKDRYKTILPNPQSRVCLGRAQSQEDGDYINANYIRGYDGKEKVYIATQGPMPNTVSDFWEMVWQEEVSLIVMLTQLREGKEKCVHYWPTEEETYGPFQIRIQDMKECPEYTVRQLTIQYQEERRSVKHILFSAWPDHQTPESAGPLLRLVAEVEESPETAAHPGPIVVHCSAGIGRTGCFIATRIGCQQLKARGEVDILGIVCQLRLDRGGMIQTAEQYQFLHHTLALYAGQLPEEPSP
D1 mod – D1 dopamine receptor (human) allosteric modulation; P21728; HEK293 D1, CRE-luciferase, dopamine EC30 potentiation; actives deviate in either direction; B-score at 10 µM; 5.9% of 58,000 active; AID 641;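 active = luminescence count or its row- and column-corrected plate score outside the 99.7% band of the plate's sample wells, on either side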
PLAP activator – human PLAP activation; AID 696; activation fold at 20 µM; 1.2% of 96,000 active; P05187; purified PLAP enzyme, luminescent substrate read-out; stronger effect = higher value; in the data active = activation fold above about 2
TNAP act mid DEA – activators of human TNAP at intermediate phosphate acceptor. P05186. purified TNAP, CDP-star luminescence, 100 mM DEA, 30 min; stronger effect = higher value; scale: 0 levamisole-inhibited, 1 vehicle-only enzyme. activation factor at 20 µM. 64,000 tested, under 10 active. AID 813;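 active = activation factor of at least 2 at 20 µM, relative to controls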
The depositor's hits bear a star; · = not tested or not shown; ! = not active in a repeat.

SMILES	DAT uptake mod	Calb biofilm kill	HePTP inhibitor	D1 mod	PLAP activator	TNAP act mid DEA
CC(C)(C)c1ccccc1OCC(=O)Nc1ncn[nH]1	-1.2	-1	7	0.23	2*	1.4
CCn1c(N2CCC(Cc3ccccc3)CC2)nc2c1c(=O)[nH]c(=O)n2C	-0.02	9	4	0.077	1.3	1
N#C/C(=N\O)c1nc(-c2ccccc2)cs1	-5.2*!	8	7	·	1.2	0.9
COc1cc(N=Cc2c(O)n(-c3ccccc3F)c(=O)[nH]c2=O)cc(OC)c1OC	·	·	-15	·	·	·
Brc1ccc(OCc2nc(-c3ccccn3)n[nH]2)cc1	0.76	0	·	·	2.2*	·
Cc1ccc2nc(SCC(=O)NC(=O)NCc3ccco3)[nH]c2c1	-0.77	8	-6	·	2*	1
O=C(Cc1ccccc1)NC(c1ccc(Cl)cc1)c1c(O)ccc2ccccc12 (stereo not drawn)	·	·	8	·	·	·
CCN1CCN(c2cc(C)c3cc(NC(=O)c4ccc5c(c4)OCO5)ccc3n2)CC1	0.74	·	5	-5*	1.4	0.9
O=C(CSc1nnc(CCc2nc3ccccc3[nH]2)n1-c1ccccc1)NCc1ccco1	-0.077	8	10	-0.8	2*	1
COc1cc(/C=C(/C#N)c2nc3ccc(C)cc3[nH]2)c(Br)cc1O	·	·	8	·	·	·
CCCOc1ccccc1N/C(=N/c1nc(C)cc(C)n1)NC(=O)COc1ccc(OC)cc1	0.72	2	·	·	2.4*	·
O=C1NN(c2ccc(Cl)cc2)C(=O)/C1=C\c1ccc(-c2cccc(C(=O)O)c2)o1	·	·	103*	·	·	·
Cc1cc(C(=O)NNC(=S)NCC2CCCO2)cs1 (stereo not drawn)	-0.65	·	·	·	2.2*	·
CCCN(CCC)CCNC(=O)C1CCCN(S(=O)(=O)c2ccc3c(c2)oc(=O)n3C)C1 (stereo not drawn)	-0.77	1	-6	-3.1*	1.4	0.9
COc1ccc(OC)c(NC(=O)CSc2nnc(CCCO)n2-c2ccccc2)c1	2.9*	·	-2	-0.74	1.1	1.1
Cc1nc(N2CCOCC2)c(C#N)c2c1COC(C)(C)C2	-0.26	6	-8	·	·	0.9
CCC(=O)c1ccc(N2CCN(C(=O)c3ccc(F)cc3F)CC2)c(F)c1	·	·	9	·	·	·
CCOC(=O)c1c(NC(=O)c2cccc(Cl)c2)sc(C(=O)Nc2ccccc2OCC)c1C	·	·	7	·	·	·
COC(=O)c1cc(-c2ccccc2)n[nH]1	0.33	-2	10	0.41	1.1	0.2
CCN1CCN(c2cc(C)c3cc(NC(=O)Cc4ccccc4OC)ccc3n2)CC1	-0.6	·	·	·	1.5	·
C#Cc1ccc([C@H]2C=C(C(=O)NCc3nc4ccccc4[nH]3)O[C@@H](OCC)[C@@H]2CCCO)cc1	4.2*	·	·	·	·	·
O=S(=O)(c1cccc(-c2csc(-c3ccccc3)n2)c1)N1CCOCC1	-0.34	7	6	·	1.5	0.9
CCOC(=O)c1ccc2ncc(C(=O)OCC)c(NCCN(C)C)c2c1	0.42	-1	9	2.9*	·	0.9
O=C(c1cc2ccccc2oc1=O)N1CCN(c2ncccn2)CC1	2.9*	0	·	·	0.9	·
COc1ccc(C(=O)OCC(=O)Nc2ccc(F)c(F)c2F)cc1OC	-1.1	6	·	·	0.9	·
SMILES	DAT uptake mod	Calb biofilm kill	HePTP inhibitor	D1 mod	PLAP activator	TNAP act mid DEA
CCOC(=O)/C(=C/Nc1c(C)n(C)n(-c2ccccc2)c1=O)[N+](=O)[O-]	·	·	1	·	·	·
COc1ccc(CCNc2ncnc3[nH]ncc23)cc1OC	-0.3	5	7	3.3	2*	1.4
CC(C)C(NC(=O)c1c(Cl)cccc1Cl)C(C)C	·	·	7	·	·	·
CCCCOc1ccc(N2C(=O)CC(NCCc3ccc(S(N)(=O)=O)cc3)C2=O)cc1 (stereo not drawn)	1.1	2	·	·	2.1*	·
Clc1ccc(CSc2nc3ccncc3[nH]2)cc1	1	4	·	·	1.9	·
CN(C(=O)CSc1nnc2ccccn12)C1CCS(=O)(=O)C1 (stereo not drawn)	0.96	2	·	·	0.9	·
COC(=O)C(C(=O)OC)C(c1ccccc1)C(C(=O)OC)C(=O)OC	·	·	-6	·	·	·
O=C(Nc1ccc2c(c1)OCCO2)NC1(C(F)(F)F)Oc2ccccc2O1	-3*	-2	-5	-3*	0.9	0.9
O=c1c2c3c(sc2n2cnnc2n1-c1ccccc1)N(Cc1ccccc1)CCC3	0.72	-2	4	-5.1*	1.5	0.9
O=C1OC(c2ccc(Cl)cc2)=C/C1=C\c1ccc(-c2ccccc2C(=O)O)o1	·	·	33	·	·	·
CCCn1c(SCC(N)=O)nnc1-c1ccco1	-0.56	7	4	-3.2*	1	1.1
O=c1c(C=NCCCn2ccnc2)c(-c2ccccc2)[nH]n1-c1nc2ccccc2s1	1.1	2	10	1.6	1.7	1
O=C(NC(NC(=S)Nc1ccccc1C(=O)O)C(Cl)(Cl)Cl)c1cccc([N+](=O)[O-])c1 (stereo not drawn)	-7.4*	·	·	·	1.3	·
Cc1ccc(C(C(=O)NC(C)(C)C)N(CC2CCCO2)C(=O)Cn2nnc(-c3ccc(C)o3)n2)cc1 (stereo not drawn)	-0.43	5	4	-4.2*	1.5	1
CCN(CC)c1ccc2cc(NC(=O)CCC(=O)O)c(=O)oc2c1	-0.41	-7	0	-7.7*	0.9	1
NC(=O)CSc1nnc(-c2ccco2)n1N	-0.47	-3	·	·	0.8	·
CCn1c(=S)sc2nc(C)sc21	0.38	4	9	13*	·	0.9
O=C(O)C1CCCCC1C(=O)NCCc1c[nH]c2ccccc12 (stereo not drawn)	-0.96	7	12	-5.1*	1.1	0.9
COc1ccccc1C1/C(=C(\O)c2ccc(F)cc2)C(=O)C(=O)N1CCCCCC(=O)O (stereo not drawn)	·	·	-7	·	·	·
Cc1cc(C)cc(OCC(=O)Nc2cccc(-c3nnc(-c4ccco4)o3)c2)c1	0.13	2	4	-3.4*	1.1	0.9
CC1CCN(C2=NC(=O)/C(=C/c3cccc4ccccc34)S2)CC1	·	·	-12	·	·	·
CCN(CC)C(=S)Sc1nc(Nc2ccc(OC)cc2)nc(Nc2cccc([N+](=O)[O-])c2)n1	·	·	3	·	·	·
O=C(NC1=NCCS1)c1ccc(OCC2CCCO2)cc1 (stereo not drawn)	-1	·	-11	-3*	0.9	1
CCOc1cc(N2CCOCC2)c(OCC)cc1N	·	·	68*	·	·	·
Cc1onc(-c2c(Cl)cccc2Cl)c1C(=O)N1CCc2ccccc21	-2	3	6	-4.8*	1.5	0.9
SMILES	DAT uptake mod	Calb biofilm kill	HePTP inhibitor	D1 mod	PLAP activator	TNAP act mid DEA
Oc1cccc(Nc2nc(NCC3CCCO3)c3ccccc3n2)c1 (stereo not drawn)	1.6	5	10	-5*	0.9	0.9
CSc1nsc(SCC(=O)Nc2ccc(C(C)=O)cc2)n1	-0.14	-1	·	·	1	·
O=C(NC(Nc1ccc(Br)cc1)C(=O)c1ccccc1)c1ccco1 (stereo not drawn)	·	·	-3	·	·	·
O=C(COc1ccccc1Cl)NNC(=O)c1ccccn1	·	·	-7	·	·	·
COc1ccc(C(=O)N2CCN(C3CCCC3)CC2)cc1	·	·	0	·	·	·
Cc1nc2oc3c(NCc4ccccn4)ncnc3c2c2c1COC(C)(C)C2	1.1	4	-20	12*	1.3	0.9
O=C(CCCc1c[nH]c2ccccc12)N1CCN(c2ccc(N3CCOCC3)nn2)CC1	2.5*	-3	7	0.014	1.7	1
COc1cccc(/C=N/NC(=O)c2[nH]c(C)c(C(=O)N/N=C/c3cccc(OC)c3O)c2C)c1O	0.37	·	·	·	2.5*	·
c1ccc(Nc2c3c(nc4ncnn24)CCC3)cc1	0.18	8	-11	-4.8*	0.6	0.9
